# Source: publication PMC12618258
# What was measured:
# Assay in all cases: cross-link between two proteins; cross-linking mass spectrometry
# [1] = molecular target: Large ribosomal subunit protein eL6 (UniProt Q02878)
# [2] = molecular target: Large ribosomal subunit protein eL24 (UniProt P83731)
# [3] = molecular target: Large ribosomal subunit protein eL38 (UniProt P63173)
# [4] = molecular target: Large ribosomal subunit protein eL30 (UniProt P62888)
# [5] = molecular target: Large ribosomal subunit protein uL3 (UniProt P39023)
substance,measurement,setting,value
"Small ribosomal subunit protein uS5, P15880",listed as a hit,[1],yes
"Large ribosomal subunit protein eL22, P35268",listed as a hit,[2],yes
same,listed as a hit,[3],yes
"Small ribosomal subunit protein uS4, P46781",listed as a hit,[4],yes
"Large ribosomal subunit protein eL31, P62899",listed as a hit,[2],yes
"Large ribosomal subunit protein eL13, P26373",listed as a hit,[5],yes
